Source: ChEMBL document CHEMBL1157539, “Thousands of chemical starting points for antimalarial lead identification” (Nature, 2010)

What was measured:
Format in all cases: functional
Plasmodium falciparum [1] = assay: GSK_TCMDC: Inhibition of Plasmodium falciparum 3D7 in whole red blood cells, using parasite LDH activity as an index of growth. Test compounds present at 2uM
Plasmodium falciparum [2] = assay: GSK_TCMDC: Inhibition of Plasmodium falciparum Dd2 in whole red blood cells, using parasite LDH activity as an index of growth. Test compounds present at 2uM
HepG2 = assay: GSK_TCMDC: Percent inhibition of human HepG2 cell line. Test compounds present at 10uM.

SMILES | Inhibition (Plasmodium falciparum [1]) [%] | Inhibition (Plasmodium falciparum [2]) [%] | Inhibition (HepG2) [%]
COc1cccc(CN2CCCN(Cc3cccc(NC(=O)c4ccc(Cl)c(Cl)c4)c3)CC2)c1.O=C(O)C(F)(F)F | 89 | 11 | 26
CCNc1cc(C(=O)NC(Cc2ccccc2)C(O)CNC(C)(C)CCCC(C)C)c(F)c(N2CCCS2(=O)=O)c1.O=CO (stereo unspecified) | 98 | 97 | 0
CCC(N)(C#Cc1ccc(-c2c(C)[nH]c(C)c(Br)c2=O)cc1)CC | 97 | 96 | 0
COc1cc(C2CCN(CCCCNC(=O)c3ccc(NC(=O)c4cc(C(F)(F)F)cc(C(F)(F)F)c4)cc3)CC2)ccc1OC(C)C | 100 | 100 | 21
CN(Cc1ccc(-c2ccc(C(F)(F)F)cc2)cc1)C(=O)Cn1c(CCc2cccc(F)c2F)cc(=O)c2ccc(OCC3CCCN3C)cc21.O=C(O)C(O)C(O)C(=O)O (stereo unspecified) | 87 | 37 | 100
Br.CC1(C)NC(N)=NC(=N)N1OCCCNC(=O)c1ccc(C(=O)NCCCON2C(=N)N=C(N)NC2(C)C)cc1 | 91 | 96 | 0
O=C(Nc1ccc(OC2CCN(Cc3ccc(F)cc3)CC2)c(Cl)c1)c1ccco1.O=C(O)C(F)(F)F | 95 | 95 | 2
c1ccc(Nc2nc(-c3ccccn3)cs2)nc1 | 87 | 93 | 45
Cc1nnsc1C(=O)Nc1cccc(-c2ccc(-c3nc4ccccc4[nH]3)s2)c1 | 89 | 13 | 55
CCCN1CCN(c2ccc(NS(=O)(=O)c3ccc(C(=O)Nc4ccc(Cl)cc4)cc3)cc2)CC1.O=C(O)C(F)(F)F | 100 | 50 | 4
CC(C)c1ccc(NC(=O)NC2CCN(CCCCCNC(=O)/C=C/c3ccc(Cl)c(Cl)c3)CC2)cc1 | 100 | 19 | 0
c1ccc([C@H]2CN3CCSC3=N2)cc1 [LEVAMISOLE] | 93 | 1 | 11
CC(C)C[C@H](Nc1ccnc(NCC2CCCCC2)n1)C(=O)Nc1ccccc1.O=C(O)C(F)(F)F | 87 | 42 | 6
N#CCCN1CCN(Cc2ccc(-c3ccc(-c4nc5cc(F)ccc5[nH]4)s3)cc2)CC1.O=C(O)C(F)(F)F | 99 | 38 | 58
CCNc1cc(C(=O)N[C@@H](Cc2ccccc2)[C@H](O)CNCCc2cccc3ccccc23)cc(N2CCCC2=O)c1.O=CO | 86 | 39 | 12
Cc1cc(O)c(-c2ccc(Oc3ccc(F)cc3)cc2)c(C)n1 | 85 | 59 | 0
N=C(N)NN=CC(=O)Nc1ccc(Cl)c(Cl)c1 | 97 | 0 | 0
COc1ccc(N2C(=O)C3C(C2=O)C2(C)c4ccccc4C3(C)c3ccccc32)c([N+](=O)[O-])c1 (stereo unspecified) | 99 | 54 | 11
COc1ccc(CNC2CCN(C)CC2)cc1-c1cccc(S(=O)(=O)NCc2ccccc2)c1.O=C(O)C(F)(F)F | 100 | 7 | 43
CN1CCC(c2c[nH]c3ccc(NC(=O)Nc4ccc(-c5ccncc5)cc4Cl)cc23)CC1 | 100 | 7 | 31
COc1ccc(NC(=O)[C@H](CC(C)C)Nc2cc(C)nc(NCC3CCCCC3)n2)cc1.O=C(O)C(F)(F)F | 100 | 92 | 7
Nc1c(Cl)cc(C(O)CNCCCCCOCCc2ccc3ccccc3n2)cc1Cl.O=C(O)/C=C/C(=O)O (stereo unspecified) | 98 | 97 | 9
Cl.N#Cc1ccc(C=CC(=O)NC2CCC(CCN3CCc4ccc(-c5cnccn5)cc4CC3)CC2)cc1 (stereo unspecified) | 100 | 87 | 37
CC(=O)C1=NN(c2ccc(Cl)cc2)C(c2cccs2)N1c1ccccc1 (stereo unspecified) | 88 | 70 | 0
CCOc1cc(C(=O)NCCc2ccc(Cl)c(Cl)c2)ccc1-c1nc2cc(Cl)ccc2[nH]1 | 100 | 47 | 9
CCCNCc1ccc(-c2ccc(CN(CCOC)C(=O)c3cscn3)cc2)nc1.O=C(O)C(F)(F)F | 99 | 16 | 13
O=C(Cc1cccc2ccccc12)N1CCc2cc3nccc(N4CCN5CCC[C@H]5C4)c3cc21 | 100 | 99 | 3
